Consider five molecules from PubChem BioAssay.

Test [1] can be described thus: yeast TOR pathway RPL19A-GFP modulators, primary screen, cell-based, S. cerevisiae, multiplex flow cytometry (AID 1862; in the data active = percent of DMSO control GFP below about 86%;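 note: lower values mimic rapamycin by blocking the RPL19A rise seen in DMSO cells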). The following applies: S. cerevisiae RPL19A-GFP strain, flow cytometry fluorescence, 3 h; at 10 µM; stronger effect = lower value. Background: A flow cytometer gives signals particle by particle.
Test [2] is described as follows: modulators of MEP2-GFP levels in yeast, primary screen, S. cerevisiae, multiplex flow cytometry (AID 1867;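 active = GFP response, as percent of the DMSO control, above the screen-wide mean plus 3 SD, about 139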;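 note: median GFP channel fluorescence of barcode-gated MEP2-GFP cells measured by flow cytometry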). The conditions noted are these: S. cerevisiae MEP2-GFP strain, 3 h, at 10 µM, stronger effect = higher value, 100% means same as DMSO wells.
A short description of test [3]: modulators of CIT2-GFP expression in yeast, primary screen, S. cerevisiae, GFP fusion, multiplex flow cytometry (AID 1870;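 active = percent response above a set limit, the screen-wide mean plus 3 SD, cut at about 130% in these data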;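 note: barcoded CIT2-GFP strain pooled with four other GFP strains with rapamycin as positive control; median GFP fluorescence per well over plate mean of DMSO wells so 100% = DMSO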). The conditions noted are these: 3 h, at 10 µM, stronger effect = higher value.
A short description of test [4]: modulators of LAP4-GFP expression in yeast, primary screen, S. cerevisiae, multiplex flow cytometry (AID 1873;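 active = GFP signal, as percent of the solvent control, above the screen mean plus 3 SD, about 149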). The conditions noted are these: 3 h, at 10 µM, stronger effect = higher value.
A short description of test [5]: modulators of AGP1-GFP expression in yeast TOR pathway, primary screen, cell-based, multiplex flow cytometry, S. cerevisiae (AID 1887;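 active = GFP signal above the screen-wide mean plus 3 SD, that is over about 124.5% of the solvent control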;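 note: AGP1-GFP fusion strain of S. cerevisiae within a five-strain barcoded multiplex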). The conditions noted are these: 3 h, at 10 µM, stronger effect = higher value.
A short description of test [6]: inhibitors of CD8+ T cell-vesicle binding, pilot screen, LFA-1/ICAM-1 modulator project, MLPCN validation set, flow cytometry (AID 2523).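 For vesicle binding response: mean PE anti-B7-1 fluorescence of CD8+ cells relative to row control; 100% = QL9-loaded vesicles with DMSO vehicle in the same plate row.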 The following applies: 2C mouse CD8+ T cells, at 7 µM, stronger effect = lower value; double positive events: measured here: CD8+/vesicle+ event percentage.
The target of test [7] is Integrin beta-1 (Homo sapiens) + Integrin alpha-4 (Homo sapiens) (UniProt P13612+P05556). Kind of test: inhibition of HUTS-21 binding to VLA-4, pilot screen, VLA-4 allosteric modulator project, U937 cells, HUTS-21 mAb, flow cytometry, validation set (AID 2674;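 active = inhibition above 50%, about 3 SD of the validation set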;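 note: antibody binding induced by the VLA-4 ligand LDV present at three times its Kd; 0% = LDV ligand with antibody and no compound and 100% = antibody without LDV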). The conditions noted are these: HUTS-21 LIBS mAb binding, at 6.7 µM, stronger effect = higher value, binding induced by LDV ligand.

The nature of test [8]: superoxide lowering in aged yeast cells, pilot screen, validation compound set (AID 2706;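 active = superoxide response below 65% of plate, a cut near 3 SD across the whole screen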;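 note: yeast exposed to compound for one week at 30 degrees C before staining; 100% = mean of all compound wells on the same plate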). The following applies: S. cerevisiae aging, superoxide DHE fluorescence; at 10 µM; stronger effect = lower value.
For test [9], the target named is Beta-adrenergic receptor kinase 1 (Homo sapiens) (UniProt P25098). Briefly: GRK2 binders displacing RNA aptamer, biochemical, validation, human GRK2, bead flow cytometry (AID 488806;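 active = aptamer binding inhibition above 30%, about 3 SD of noise from non-fluorescent compounds; inactive = inhibition at or below 30%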). The following applies: bead-bound GRK2, FAM-aptamer displacement, at 10 µM, stronger effect = higher value.
Test [10] addresses Beta-2 adrenergic receptor (Homo sapiens) (UniProt P07550). Briefly: beta2AR agonists driving receptor internalization, pilot screen, cell-based, FAP fluorogen, flow cytometry, validation set (AID 504459;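 active = percent response above 42, roughly 3 SD of non-fluorescent test compounds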;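 note: agonist-driven loss of surface beta2AR via internalization measured by FAP dye flow cytometry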). The conditions noted are these: Am2.2-beta2AR cells, FAP surface receptor flow cytometry; at 10 µM; stronger effect = higher value.
The target in test [11] is AP-2 complex subunit beta (Homo sapiens) (UniProt P63010). Briefly: inhibitors of arrestin peptide binding to AP2, pilot screen, biochemical, validation set, GST-AP2 beads, flow cytometry (AID 504541;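 active = inhibition above 54%, about 3 SD of non-fluorescent compounds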;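 note: AP2 carries R879A mutation and is captured from E. coli lysate; bead-bound FITC arrestin peptide fluorescence measuring arrestin peptide binding to AP2; 0% = DMSO wells and 100% = excess unlabeled arrestin peptide control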). The following applies: FITC arrestin peptide, at 10 µM, stronger effect = higher value, AP2 beta2 appendage fragment, R879A mutant.
Test [12] in a line: yeast V-ATPase proton transport modulators, S. cerevisiae, pHLuorin, HTS validation (AID 504600; in the data active = response above about 15%;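 note: plate controls were DMSO for no effect and reference compound for full effect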). The conditions noted are these: S. cerevisiae pHLuorin cytosolic pH, at 10 µM, stronger effect = higher value.
The subject of test [13] is anti-desmoglein-3 scFv antibody binding to human DSG3. Briefly: inhibitors of anti-DSG3 scFv binding to DSG3, pilot screen, biochemical, validation compound set, bead-based, flow cytometry (AID 588368;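 active = binding below the plate cutoff, the plate median minus 3 SD, with a reading above zero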;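 note: signal is the median channel fluorescence of bead-bound GFP antibody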). The conditions noted are these: Protein G beads, DSG3-Fc, scFv-GFP binding, at 10 µM, stronger effect = lower value.
Test [14] can be described thus: inhibitors of fungal efflux pumps CDR1, CDR2, MDR1, pilot screen, validation compound set, multiplex, phenotypic (AID 588506;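 active = efflux inhibition above 0.42, the validation set average plus 4 SD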;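 note: Nile Red retained in cells so higher fluorescence means more efflux inhibition; 0 = negative control wells and 1 = enniatin B 25 µM full block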). The conditions noted are these: S. cerevisiae pump-expressing triplex, Nile Red efflux flow cytometry; at 10 µM; stronger effect = higher value; the pumps come from Candida albicans.
Test [15] addresses ATP-binding cassette sub-family B member 6 (Homo sapiens) (UniProt Q9NP58). Kind of test: ABCB6 transporter inhibitors, pilot screen, K562-ABCB6 cells, flow cytometry, validation set (AID 588550;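 active = inhibition above the screen-wide mean plus 3 SD, about 51%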;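 note: 0% = DMSO wells and 100% = benzethonium chloride 70 µM positive control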). The following applies: K562-ABCB6 porphyrin accumulation, 1 h, at 10 µM, stronger effect = higher value.
Test [16] is described as follows: promoters of myeloid differentiation in arrested cells, primary screen, cell-based, GFP/MAC1 double positive, flow cytometry, validation set (AID 588685;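 active = differentiation response of at least 50%, scaled between solvent and reference control, from cells with both markers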;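 note: compound exposure lasts four days before antibody staining and flow analysis; 0% = DMSO wells and 100% = 5 µM fulvestrant positive control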). The following applies: ER-HoxA9 marrow cells, stronger effect = higher value, normalized: vehicle 0, fulvestrant 100.

Molecules are shown by their SMILES. Records with an inconclusive call do not appear. Calls of active or inactive are those of the source.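 Rule for the calls, unless noted: active = response below a set limit, under 55% cells CD8-positive and vesicle-bound, and CD8 cells' 90th-percentile brightness under 279; inactive = the rest.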

Sequence of AP-2 complex subunit beta (Homo sapiens) (P63010 whole entry, looked up, the tested form may be a part, one chain of several): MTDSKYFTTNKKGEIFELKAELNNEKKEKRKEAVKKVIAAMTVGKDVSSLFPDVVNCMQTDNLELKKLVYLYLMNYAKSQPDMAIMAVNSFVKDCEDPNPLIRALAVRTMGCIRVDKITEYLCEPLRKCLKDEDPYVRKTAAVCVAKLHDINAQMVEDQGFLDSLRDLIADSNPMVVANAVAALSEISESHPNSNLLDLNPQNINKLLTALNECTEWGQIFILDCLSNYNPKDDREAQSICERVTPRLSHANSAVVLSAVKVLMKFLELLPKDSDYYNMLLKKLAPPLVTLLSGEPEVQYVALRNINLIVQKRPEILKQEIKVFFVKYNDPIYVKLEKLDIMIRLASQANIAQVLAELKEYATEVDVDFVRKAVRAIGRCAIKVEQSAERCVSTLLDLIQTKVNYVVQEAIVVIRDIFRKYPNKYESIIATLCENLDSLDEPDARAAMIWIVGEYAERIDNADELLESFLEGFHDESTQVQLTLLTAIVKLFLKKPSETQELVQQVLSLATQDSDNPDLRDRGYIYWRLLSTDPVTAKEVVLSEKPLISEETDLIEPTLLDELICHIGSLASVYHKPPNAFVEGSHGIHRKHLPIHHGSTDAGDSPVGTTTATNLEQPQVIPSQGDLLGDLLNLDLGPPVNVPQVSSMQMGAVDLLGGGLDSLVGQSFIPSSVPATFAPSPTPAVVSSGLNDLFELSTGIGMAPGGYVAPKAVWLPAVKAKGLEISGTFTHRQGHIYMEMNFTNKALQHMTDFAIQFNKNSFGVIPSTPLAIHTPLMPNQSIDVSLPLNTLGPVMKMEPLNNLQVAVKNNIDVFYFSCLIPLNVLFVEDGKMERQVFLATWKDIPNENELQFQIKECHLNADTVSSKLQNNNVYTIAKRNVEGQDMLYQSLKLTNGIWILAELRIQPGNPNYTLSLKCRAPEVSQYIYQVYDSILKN
Sequence of Integrin beta-1 (Homo sapiens) + Integrin alpha-4 (Homo sapiens) (P05556 whole entry, looked up): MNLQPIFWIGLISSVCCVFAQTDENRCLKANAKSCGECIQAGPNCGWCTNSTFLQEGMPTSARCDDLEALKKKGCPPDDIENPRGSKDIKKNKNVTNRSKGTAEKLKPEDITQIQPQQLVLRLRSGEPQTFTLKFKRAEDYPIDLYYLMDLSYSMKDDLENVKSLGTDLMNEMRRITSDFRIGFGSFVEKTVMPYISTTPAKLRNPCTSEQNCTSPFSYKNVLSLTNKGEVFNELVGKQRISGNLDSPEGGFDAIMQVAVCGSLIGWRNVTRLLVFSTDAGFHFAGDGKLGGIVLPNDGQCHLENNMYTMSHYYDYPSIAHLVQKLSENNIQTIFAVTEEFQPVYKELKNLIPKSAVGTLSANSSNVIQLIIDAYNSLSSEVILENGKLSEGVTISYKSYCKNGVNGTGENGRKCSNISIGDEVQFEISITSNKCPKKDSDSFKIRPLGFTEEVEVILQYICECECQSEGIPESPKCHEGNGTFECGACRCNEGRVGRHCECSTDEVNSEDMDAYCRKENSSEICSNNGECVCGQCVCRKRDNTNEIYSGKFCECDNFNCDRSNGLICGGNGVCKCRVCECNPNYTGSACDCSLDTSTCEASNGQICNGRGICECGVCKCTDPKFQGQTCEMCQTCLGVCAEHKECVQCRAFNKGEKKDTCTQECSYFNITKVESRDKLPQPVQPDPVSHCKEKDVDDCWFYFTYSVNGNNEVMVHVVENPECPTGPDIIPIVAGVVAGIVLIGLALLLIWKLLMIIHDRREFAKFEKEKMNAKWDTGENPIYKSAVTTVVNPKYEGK
Sequence of Integrin beta-1 (Homo sapiens) + Integrin alpha-4 (Homo sapiens) (P13612 whole entry, looked up): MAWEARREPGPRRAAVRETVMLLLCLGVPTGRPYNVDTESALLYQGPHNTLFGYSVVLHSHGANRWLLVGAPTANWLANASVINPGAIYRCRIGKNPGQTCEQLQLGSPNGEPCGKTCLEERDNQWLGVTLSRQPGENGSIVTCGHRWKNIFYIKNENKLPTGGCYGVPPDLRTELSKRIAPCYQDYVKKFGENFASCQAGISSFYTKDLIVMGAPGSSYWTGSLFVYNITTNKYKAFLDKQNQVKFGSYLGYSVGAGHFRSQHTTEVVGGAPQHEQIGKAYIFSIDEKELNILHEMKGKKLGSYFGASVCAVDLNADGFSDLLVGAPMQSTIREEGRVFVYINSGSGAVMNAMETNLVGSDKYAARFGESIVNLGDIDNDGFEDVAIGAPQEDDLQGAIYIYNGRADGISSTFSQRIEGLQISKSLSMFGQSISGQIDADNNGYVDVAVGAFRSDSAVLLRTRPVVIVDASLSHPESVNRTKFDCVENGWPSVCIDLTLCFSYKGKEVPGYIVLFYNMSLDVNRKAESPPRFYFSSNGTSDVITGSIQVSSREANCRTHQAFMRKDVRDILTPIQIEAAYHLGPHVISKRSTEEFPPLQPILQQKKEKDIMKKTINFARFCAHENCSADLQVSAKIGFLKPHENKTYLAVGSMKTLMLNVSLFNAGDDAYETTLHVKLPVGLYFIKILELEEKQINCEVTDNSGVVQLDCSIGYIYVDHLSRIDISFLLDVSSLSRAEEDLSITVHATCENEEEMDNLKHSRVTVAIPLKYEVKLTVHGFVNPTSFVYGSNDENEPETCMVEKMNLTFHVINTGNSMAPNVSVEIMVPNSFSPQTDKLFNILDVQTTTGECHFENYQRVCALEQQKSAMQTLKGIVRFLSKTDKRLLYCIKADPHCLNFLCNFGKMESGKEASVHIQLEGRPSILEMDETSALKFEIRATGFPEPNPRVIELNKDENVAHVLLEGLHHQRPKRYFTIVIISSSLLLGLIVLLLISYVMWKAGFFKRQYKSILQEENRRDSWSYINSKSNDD
Sequence of Beta-adrenergic receptor kinase 1 (Homo sapiens) (P25098 whole entry, looked up): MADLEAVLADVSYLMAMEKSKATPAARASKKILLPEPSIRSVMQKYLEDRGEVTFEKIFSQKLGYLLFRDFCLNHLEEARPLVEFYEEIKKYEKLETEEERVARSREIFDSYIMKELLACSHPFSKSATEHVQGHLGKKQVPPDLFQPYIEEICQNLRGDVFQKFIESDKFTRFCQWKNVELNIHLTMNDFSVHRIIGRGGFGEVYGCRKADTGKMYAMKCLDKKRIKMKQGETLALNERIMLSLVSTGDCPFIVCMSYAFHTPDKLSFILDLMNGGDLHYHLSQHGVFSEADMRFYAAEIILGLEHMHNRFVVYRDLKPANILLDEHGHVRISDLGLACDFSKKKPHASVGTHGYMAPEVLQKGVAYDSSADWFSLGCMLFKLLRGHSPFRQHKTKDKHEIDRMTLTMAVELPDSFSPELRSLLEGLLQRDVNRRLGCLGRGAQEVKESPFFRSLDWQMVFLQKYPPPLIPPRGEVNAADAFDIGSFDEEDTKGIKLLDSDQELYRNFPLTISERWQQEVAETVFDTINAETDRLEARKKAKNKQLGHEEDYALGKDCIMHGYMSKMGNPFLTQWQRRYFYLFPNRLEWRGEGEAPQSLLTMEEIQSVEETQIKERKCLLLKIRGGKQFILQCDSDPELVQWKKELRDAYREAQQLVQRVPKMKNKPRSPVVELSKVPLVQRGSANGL
Sequence of Beta-2 adrenergic receptor (Homo sapiens) (P07550 whole entry, looked up): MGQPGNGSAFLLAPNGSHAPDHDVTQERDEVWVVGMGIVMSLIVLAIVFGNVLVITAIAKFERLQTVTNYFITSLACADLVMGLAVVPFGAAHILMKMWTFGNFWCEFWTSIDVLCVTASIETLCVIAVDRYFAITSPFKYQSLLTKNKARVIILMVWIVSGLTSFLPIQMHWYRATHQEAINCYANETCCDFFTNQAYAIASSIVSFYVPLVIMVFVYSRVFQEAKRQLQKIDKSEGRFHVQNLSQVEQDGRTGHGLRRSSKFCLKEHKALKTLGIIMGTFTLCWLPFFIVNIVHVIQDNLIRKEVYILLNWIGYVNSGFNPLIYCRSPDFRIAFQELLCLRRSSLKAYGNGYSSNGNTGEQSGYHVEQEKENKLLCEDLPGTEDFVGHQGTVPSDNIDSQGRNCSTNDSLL
Sequence of ATP-binding cassette sub-family B member 6 (Homo sapiens) (Q9NP58 whole entry, looked up): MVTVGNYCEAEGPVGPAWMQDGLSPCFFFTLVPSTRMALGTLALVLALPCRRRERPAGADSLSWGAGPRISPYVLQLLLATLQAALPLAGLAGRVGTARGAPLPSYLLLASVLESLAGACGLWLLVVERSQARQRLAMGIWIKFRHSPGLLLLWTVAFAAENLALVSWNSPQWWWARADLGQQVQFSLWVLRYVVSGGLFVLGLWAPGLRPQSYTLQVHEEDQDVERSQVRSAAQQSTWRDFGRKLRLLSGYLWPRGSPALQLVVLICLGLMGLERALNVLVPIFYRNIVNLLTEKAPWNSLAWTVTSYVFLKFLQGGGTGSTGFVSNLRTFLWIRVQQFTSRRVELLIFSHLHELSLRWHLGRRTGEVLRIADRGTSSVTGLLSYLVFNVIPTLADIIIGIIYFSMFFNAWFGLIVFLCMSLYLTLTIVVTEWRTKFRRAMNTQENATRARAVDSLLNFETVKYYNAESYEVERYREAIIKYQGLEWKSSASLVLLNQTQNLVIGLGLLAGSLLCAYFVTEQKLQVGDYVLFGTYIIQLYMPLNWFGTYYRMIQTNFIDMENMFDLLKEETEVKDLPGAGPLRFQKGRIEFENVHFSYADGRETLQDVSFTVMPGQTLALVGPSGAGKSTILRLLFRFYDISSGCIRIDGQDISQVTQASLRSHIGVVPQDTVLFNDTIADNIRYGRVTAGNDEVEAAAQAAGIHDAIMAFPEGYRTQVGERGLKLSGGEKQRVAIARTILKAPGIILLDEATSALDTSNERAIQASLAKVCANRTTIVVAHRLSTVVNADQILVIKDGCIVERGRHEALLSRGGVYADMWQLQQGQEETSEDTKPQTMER

What is called inhibition is the change of the read-out against control, counted positive when it falls. For the molecule `c1ccc2[nH]c(-c3cscn3)nc2c1`, in test [1], the percent of DMSO control GFP was 97.6% (inactive). In addition, the GFP response vs DMSO was 103% (inactive) in test [2] and 123% (inactive) in test [4]. Besides, the percent response of DMSO control in [3] is 97.7% (inactive). Further, the GFP response, % of DMSO in test [5] is 111% (inactive). The double positive events in [6] worked out at 58.6%. The vesicle binding response in [6] was 174% (inactive). The values for the inhibition in test [7], in test [11] and in [15] were 2.29% (inactive), 5.36% (inactive) and 0% (inactive), respectively. In addition, the superoxide response (% of plate) in test [8] was 85.3% (inactive). Moreover, the aptamer binding inhibition in test [9] was -2% (inactive). The response was -32% (inactive) in test [10] and 1.12% (inactive) in test [12]. In test [13], the binding (% of control) was 108% (inactive). Also, in test [14], the efflux inhibition (fraction of control) is 0 (inactive). Also, the differentiation response in [16] is -2.03% (inactive).

`O=C(Nc1nc2ccccc2s1)c1ccc(F)cc1`: the percent of DMSO control GFP in [1] is 100% (inactive). In addition, the GFP response vs DMSO is 106% (inactive) in [2] and 109% (inactive) in [4]. The percent response of DMSO control in test [3] was 102% (inactive). Besides, the GFP response, % of DMSO in test [5] is 105% (inactive). For the same molecule, the double positive events in test [6] turned out to be 59.5%. In addition, the vesicle binding response in test [6] was 297% (inactive). Besides, the results for the inhibition in [7], in [11] and in test [15] were -4.52% (inactive), -2.74% (inactive) and 9% (inactive), respectively. In addition, in test [8], the superoxide response (% of plate) is 103% (inactive). The aptamer binding inhibition in test [9] is 3% (inactive). The response in [10] was -12.7% (inactive); in [12], 4.11% (inactive). The binding (% of control) in test [13] was 101% (inactive). In addition, in [14], the efflux inhibition (fraction of control) is -0.13 (inactive). In test [16], the differentiation response is -4% (inactive).

For `COc1cccc2c(O)cc(=O)n(C)c12`, in [1], the percent of DMSO control GFP is 96.9% (inactive). Moreover, the GFP response vs DMSO in [2] was 111% (inactive); in test [4], 116% (inactive). In addition, the percent response of DMSO control in test [3] was 96.7% (inactive). Also, the GFP response, % of DMSO in [5] was 100% (inactive). The same molecule came in with a double positive events in [6] of 61.5%. Moreover, the vesicle binding response in [6] is 169% (inactive). Further, the inhibition in test [7] was 3.67% (inactive); in test [11], 25% (inactive); in [15], 4% (inactive). The superoxide response (% of plate) in test [8] was 98.4% (inactive). The aptamer binding inhibition in test [9] was -1% (inactive). Besides, the response in test [10] is 5.82% (inactive); in test [12], -5.16% (inactive). The binding (% of control) in test [13] is 101% (inactive). The efflux inhibition (fraction of control) in test [14] is -0.17 (inactive). The differentiation response in test [16] was -21.6% (inactive).

As to `CC(NC(=O)c1cccnc1)C(=O)O` (stereo not given), the percent of DMSO control GFP in test [1] is 105% (inactive). Moreover, the GFP response vs DMSO in test [2] was 98.5% (inactive); in test [4], 78.6% (inactive). Further, the percent response of DMSO control in [3] is 114% (inactive). Further, the GFP response, % of DMSO in test [5] is 90.5% (inactive). The double positive events in test [6] was found to be 53.1%. Moreover, in test [6], the vesicle binding response is 54.6% (active). The inhibition in test [7] is -5.89% (inactive); in test [11], 0.46% (inactive); in [15] it was 8% (inactive). Also, the superoxide response (% of plate) in test [8] is 94.6% (inactive). Further, the aptamer binding inhibition in test [9] is 4% (inactive). For the same molecule, the values for the response in test [10] and in test [12] were -9.77% (inactive) and -5.71% (inactive), respectively. Also, the binding (% of control) in test [13] is 99.1% (inactive). Moreover, in [14], the efflux inhibition (fraction of control) was -0.1 (inactive). Moreover, the differentiation response in [16] was -7.2% (inactive).

As for `CC1=CC(=O)c2ccccc2C1=O`, in [1], the percent of DMSO control GFP is 101% (inactive). The GFP response vs DMSO in [2] was 104% (inactive); in [4], 94.8% (inactive). Moreover, in [3], the percent response of DMSO control is 94.5% (inactive). Besides, in [5], the GFP response, % of DMSO was 91.1% (inactive). The same molecule came in with a double positive events in [6] of 60.8%. For the same molecule, the vesicle binding response in test [6] was 105% (inactive). Besides, the inhibition was -5.11% (inactive) in [7], -9.12% (inactive) in test [11] and 1% (inactive) in test [15]. Further, the superoxide response (% of plate) in test [8] is 108% (inactive). Besides, the aptamer binding inhibition in test [9] was 1% (inactive). The response in [10] is 22.2% (inactive); in test [12] it was 1.78% (inactive). Also, the binding (% of control) in [13] is 102% (inactive). In [14], the efflux inhibition (fraction of control) is -0.21 (inactive). The differentiation response in test [16] was 14.4% (inactive).
